Screens as filed in PubChem.
DT40 TDP1 no CPT = qHTS for Inhibitors of human tyrosyl-DNA phosphodiesterase 1 (TDP1): qHTS in cells in absence of CPT | DT40 Tdp1-/- hTDP1 cells, no CPT, ATP luminescence, 48 h | Potency, µM (doses to about 46.2 µM), for the others: at the highest dose activity change, negative = growth inhibition, hits mostly inhibitors | actives 15% (n = 420,000) | AID 686978, 2013; also: nearly all actives have a fitted effect of over 55% in size
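Stably hTDP1-transfected Tdp1-null chicken DT40 cells were treated with library compounds minus camptothecin and grown for at least 48 hr at 37 °C, after which cellular ATP was quantified by luminescence.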
DT40 TDP1 CPT = growth inhibition of DT40 Tdp1-/-;hTDP1 cells with camptothecin (screen for TDP1 inhibitors); chicken DT40 Tdp1-/-;hTDP1 cells + 20 nM CPT, ATP luminescence, 48 h; Potency, µM (doses to about 46.2 µM), without a hit: at the highest dose activity change, negative = growth inhibition, usual class: inhibitors; actives 12% (n = 420,000); also: nearly all actives have a fitted effect of over 55% in size
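Chicken DT40 Tdp1-/- cells stably complemented with human TDP1 were seeded at 400 cells/well in medium containing 20 nM camptothecin, exposed to pin-transferred compounds, and grown at 37 °C for at least 48 hr. Viability was read as ATP luminescence.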
RORgamma inh = blocks mouse ROR gamma transcriptional activity. P51450. Drosophila S2 Gal4-RORgamma UAS-luciferase reporter, 20 h. Potency, µM (titrated, usually from 53.6 µM), inactives show top-dose activity change, negative = inhibition, actives largely listed as inhibitors. actives 5.4% (n = 310,000); also: nearly all actives have a fitted effect of over 60% in size
Target sequence (P51450 whole entry, looked up, the tested form may be a part): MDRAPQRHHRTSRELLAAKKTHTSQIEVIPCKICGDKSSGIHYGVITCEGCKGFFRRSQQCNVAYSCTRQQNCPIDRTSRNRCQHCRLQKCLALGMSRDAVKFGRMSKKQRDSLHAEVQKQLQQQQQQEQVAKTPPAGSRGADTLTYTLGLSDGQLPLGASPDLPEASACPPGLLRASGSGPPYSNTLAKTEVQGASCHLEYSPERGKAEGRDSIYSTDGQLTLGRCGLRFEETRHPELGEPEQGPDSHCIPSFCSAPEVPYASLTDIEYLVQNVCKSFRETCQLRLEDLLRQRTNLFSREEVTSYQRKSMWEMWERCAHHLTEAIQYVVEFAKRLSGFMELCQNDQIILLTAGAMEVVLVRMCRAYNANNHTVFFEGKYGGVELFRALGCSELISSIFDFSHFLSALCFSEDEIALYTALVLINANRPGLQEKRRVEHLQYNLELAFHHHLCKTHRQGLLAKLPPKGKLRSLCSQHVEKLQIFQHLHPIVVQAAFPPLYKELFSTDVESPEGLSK
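Schneider cells (Drosophila), stable Gal4 DBD–ROR gamma + UAS-luc; 1 hr cmpd preincubation; Cu2+ induction 700 uM final; 20 hr ambient; luminescence.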
Gal4-VP16 FLuc = counter-screen for ROR gamma inhibitors: Gal4-VP16 reporter | Drosophila S2 Gal4-VP16 UAS-luciferase, luminescence, 20 h | Potency, µM (titrated, usually from 53.6 µM), inactives show at the highest dose activity, negative = inhibition, usual class: inhibitors | actives 3.5% (n = 310,000) | AID 2546;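 also: Gal4-VP16 expression switched on by copper sulfate through the metallothionein promoter; nearly all actives have a fitted effect of over 50% in size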
TDP1 inh = blocks human tyrosyl-DNA phosphodiesterase 1 | recombinant TDP1, AlphaScreen DNA substrate cleavage | Potency, µM (titrated, usually from 130 µM), without a hit: top-dose activity change, negative = inhibition, hits mostly inhibitors | actives 0.28% (n = 350,000); also: nearly all actives have a fitted effect of over 40% in size
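E. coli-derived human Tdp1, 1 nM final. Cpd preinc 15 min RT; substrate 15 nM final, 5 min RT; AS bead mix 10 ug/ml final, 10 min RT. Signal loss = tyrosine-FITC cleavage. No-enzyme wells = max signal.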
Numbers without * were called inactive; ? = inconclusive; nt = no result shown; [ ] = dose if it differs, or a comment. A selection: hits, their analogues and other compounds. The true share with any hit is near 19%. Calls follow the shape of the dose curve; as a rule, active = well fitted curve in the direction sought with a large enough effect; inconclusive = small, poorly fitted or top-dose-only effect, or another doubt; inactive = no such curve, though single readings can be large; an effect the other way counts as inactive or inconclusive. % is scaled to controls: 0 for no effect and ±100 for the full control effect; potency is read from the fitted curve at half-maximal effect.

SMILES	DT40 TDP1 no CPT	DT40 TDP1 CPT	RORgamma inh	Gal4-VP16 FLuc	TDP1 inh
CCOc1ccc(CNS(=O)(=O)c2ccc(-c3coc(C)n3)cc2)cc1OC	14.6µM*	7.31µM*	nt	nt	8.8%
Cc1ccc2c(c1)COc1c3ccc(C(=O)O)cc3nn1-2	-18.2%	-16.7%	2µM*	5.01µM*	nt
COc1cc2cc(CCCOC(=O)CCC(=O)O)oc(=O)c2cc1OC	-12.6%	-3.4%	nt	nt	-0.1%
CCc1nnc(N/N=C/c2ccc(-c3ccc([N+](=O)[O-])cc3)o2)n1N	-20.3%	-11.0%	3.55µM*	?	8.9%
CCCN(C(=O)Cn1cnc2sc(C)c(S(=O)(=O)N3CCN(c4ncccn4)CC3)c2c1=O)c1cccc(C)c1	14.6µM*	-26.1%	nt	nt	3.6%
Cc1onc(-c2ccccc2Cl)c1C(=O)NCc1ccc(S(N)(=O)=O)cc1	2.1%	-8.2%	1.7%	2.1%	-2.0%
CC(C)c1c(C(=O)N/N=C/c2cccc(OCc3ccc(F)cc3)c2)nnn1-c1nonc1N	16.4µM*	?	?	1.0%	3.7%
Cc1ccc(OCC(O)CN2CCc3ccccc3C2)c(C)c1 (stereo not given)	?	25.9µM*	5.2%	13.1%	2.3%
CCCOc1ccc(C(=O)CCN2CCN(C(=O)OCC)CC2)cc1	5.17µM*	2.31µM*	-19.9%	?	7.4%
Cn1cnnc1Sc1cc(N2CCN(S(=O)(=O)c3ccc4ccccc4c3)CC2)ccc1[N+](=O)[O-]	?	?	41.2%	2.0%	3.0%
COC(=O)c1c(-c2cccs2)csc1NC(=O)COc1ccccc1	20.6µM*	16.4µM*	nt	nt	-13.0%
CCOC(=O)C1=C(CN(C)Cc2ccccc2)NC(=O)NC1c1ccc(OC(C)C)cc1 (stereo not given)	16.4µM*	16.4µM*	nt	nt	7.0%
N#Cc1c(-c2ccc(Cl)cc2)c(C#N)c(=O)n(N)c1N	29.1µM*	?	33.0%	-4.7%	6.9%
O=C(c1sccc1-c1ccccc1)N1CCN(S(=O)(=O)c2ccccc2F)CC1	?	14.6µM*	nt	nt	0.7%[0.505 µM]
CCOC(=O)c1sc(NC(=O)C2c3ccccc3Oc3ccccc32)c(C(=O)OCC)c1C	-14.8%	-15.1%	nt	nt	4.2%
CC(=O)NC12CC3CC(C1)CC(C(=O)OCC(=O)c1ccc4c(c1)OCCO4)(C3)C2	?	?	14.1µM*	?	2.0%
CCc1ccc(N2C(=O)N(CC(=O)C(C)(C)C)c3ccccc3S2(=O)=O)cc1	20.6µM*	13µM*	nt	nt	6.4%
CC(=O)C(N=Nc1ccccc1)(Sc1nnc(-c2ccccc2)n1-c1ccccc1)C(C)=O	16.4µM*	?	-35.6%	10.1%	7.5%
CCc1cc(C(=O)NNC(=O)CCN2CCN(c3ccccc3)CC2)sc1C	14.6%	5.7%	-9.1%	-3.8%	3.5%
COc1ccc(OC)c(NC(=O)c2cc3c(cc2Cl)N2CCCCCC2=NS3(=O)=O)c1	16.4µM*	?	nt	nt	0.7%
COc1ccc(Cl)cc1NC(=O)CSc1cc(C)[nH]c(=O)n1	-16.9%	-9.2%	nt	nt	2.6%
CCCCCCCCN1C(=O)[C@H](CC(=O)NCc2ccccc2)C[C@@]2(C(=O)OC)CC(C)(C)CC=C12	5.17µM*	3.66µM*	nt	nt	nt
Cc1cc2oc(C(=O)N(Cc3cccs3)C3CCS(=O)(=O)C3)cc(=O)c2cc1Cl (stereo not given)	?	-20.9%	?	0.0%	nt
CC(C)(C)c1ccc(C(=O)Nc2ccc(F)cc2)s1	14.6µM*	0.2%	-32.8%	-20.4%	nt
CC1CCN(S(=O)(=O)c2ccc(C(=O)NC3CCS(=O)(=O)C3)cc2)CC1 (stereo not given)	-24.5%	-2.6%	nt	nt	-3.2%[0.505 µM]
SMILES	DT40 TDP1 no CPT	DT40 TDP1 CPT	RORgamma inh	Gal4-VP16 FLuc	TDP1 inh
CCCCNc1nc(C)c(C(C)=O)cc1C#N	-3.7%	-6.4%	-2.1%	20.4%	-2.7%
CCOC(=O)c1c(S(=O)(=O)N2CCC(C(=O)Nc3ccc(OCC)cc3)CC2)c(C)n(C)c1C	-6.4%	-7.9%	nt	nt	-2.5%
COc1ccc(OC)c(NC(=O)N2CC3CCCN3c3ccccc32)c1 (stereo not given)	23.1µM*	?	nt	nt	10.5%
O=C(Cc1cc(=O)[nH]c(=O)[nH]1)N1CCN(C(=O)c2ccco2)CC1	-4.6%	4.0%	-19.0%	-17.3%	-5.2%
Cc1ccc(NC(=O)C2CCCN2S(=O)(=O)c2cccc3nsnc23)c(Br)c1 (stereo not given)	20.6µM*	?	nt	nt	5.8%
COc1ccc(OC)c(CNC(=O)C2CCN(S(C)(=O)=O)CC2)c1	0.1%	8.0%	-14.1%	2.0%	2.3%
Cc1ccc(OCC(=O)c2c[nH]c3ccccc23)c([N+](=O)[O-])n1	4.0%	-25.5%	10.5%	21.8%	2.9%
c1ccc2c(c1)nc(Nc1ccc(N3CCCCC3)cc1)c1nncn12	?	?	30.2%	8.1%	9.8%
CCOC(=O)[C@@H]1[C@H]2COc3ccc(Br)cc3[C@@H]2N2C(=O)N(c3cccc(F)c3)C(=O)[C@@]12C	18.4µM*	25.9µM*	17.8µM*	3.9%	nt
O=C(C/C=N/OCc1c(Cl)cccc1Cl)c1cnc(-c2ccccc2)s1	?	?	1.2%	6.3%	9.2%
COc1ccc(CNc2cccc3[nH]c(C(F)(F)F)nc23)cc1	?	?	?	-4.7%	nt
COc1ccc(NC(=O)N2CCCC(C(=O)NC(C)C)C2)cc1 (stereo not given)	-5.8%	-6.7%	-19.2%	3.7%	-1.0%[56.1 µM]
CCc1cccc(C)c1NC(=O)c1cccnc1	-5.4%	13.6%	-23.2%	-6.3%	9.9%
Cc1ccc(-n2c(CNc3ccc(C)c(Cl)c3)n[nH]c2=S)cc1	?	?	2.51µM*	-16.6%	3.7%
O=S1(=O)N=C(Oc2cccc(Cl)c2)c2ccccc21	nt	nt	nt	nt	0.2%
CCCCCCOc1ccc(/C(N)=N/O)cc1	20.6µM*	16.4µM*	-3.0%	-0.6%	2.9%
CCOCCCNC(=S)N(Cc1ccccc1)Cc1nc2ccccc2c(=O)[nH]1	?	-23.9%	11.2µM*	?	0.0%
COc1ccc(C(=O)NCc2nnc(SCC(=O)Nc3nnc(C)s3)o2)cc1OC	-11.6%	-7.8%	?	-1.4%	1.8%
COc1ccc(-c2[nH]ncc2CN2CCN(C(=O)c3cccs3)CC2)c(F)c1	-16.7%	-13.3%	-4.6%	1.7%	7.1%
COc1cc(NC(=O)c2cc(-c3cc(F)ccc3OC(C)C)n[nH]2)cc(OC)c1OC	16.4µM*	?	nt	nt	nt
CC(NC(=S)Nc1c(Br)cccc1OC(F)F)C(C)(C)C (stereo not given)	?	?	10µM*	?	2.8%
CC(C)(C)[C@H]1C=C(C(=O)N2CCN(Cc3ccc4c(c3)OCO4)CC2)O[C@@H](OCc2ccc(CO)cc2)C1	18.4µM*	20.6µM*	2.0%	-0.4%	5.1%
COc1cc2c(cc1OC)CN(c1nc(CN3CCCC3)nc3sc(C)c(C)c13)CC2	?	-22.5%	?	-6.5%	5.0%
O=C(COC(=O)c1ccccc1)Nc1ccc(Cl)cn1	15.4%	-0.6%	-2.7%	-14.3%	-2.7%
CC1CCCC(NC(=S)NC(=O)c2ccco2)C1C (stereo not given)	?	14.6µM*	nt	nt	0.8%
